Screening results: PubChem, National Center for Advancing Translational Sciences (NCATS)
TDP1 cell noCPT: qHTS for Inhibitors of human tyrosyl-DNA phosphodiesterase 1 (TDP1): qHTS in cells in absence of CPT; DT40 Tdp1-/- hTDP1 cells, no CPT, ATP luminescence, 48 h; Potency, µM (titrated, usually from 46.2 µM), without a hit: at the highest dose activity change, negative = growth inhibition, actives largely listed as inhibitors; 420,000 tested, 15% active; also: potency is read from the fitted curve at half-maximal effect; nearly all actives have a fitted effect of over 55% in size
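Stably hTDP1-transfected Tdp1-null chicken DT40 cells were treated with library compounds minus camptothecin and grown for at least 48 hr at 37 °C, after which cellular ATP was quantified by luminescence.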
HT1080NT lethal: kills 2HG-producing HT-1080-NT fibrosarcoma cells | HT-1080-NT fibrosarcoma viability, CellTiter-Glo ATP luminescence, 48 h | 360,000 tested, 1.6% active | Potency, µM (titrated, usually from 46.1 µM), inactives show top-dose activity, negative = less viability, usual class: cytotoxic;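 also: NT is the 2HG producing partner of a matched IDH1 knockdown line; potency is read from the fitted curve at half-maximal effect; 0% = DMSO-treated cells and -100% = media-only wells without cells; nearly all actives have a fitted effect of over 55% in size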
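Viability of the 2HG-overproducing fibrosarcoma line after 48 hours of compound exposure at 37 degrees C was determined by luminescence with CellTiter-Glo, and concentration-effect curves were then fitted and categorized.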
IL-1B inflam inh: blocks inflammasome-driven IL-1 beta release. activity change, % at 57.5 µM. 360,000 tested, 4.7% active. THP-1 LPS/ATP IL-1B secretion, AlphaLISA, 16 h; hits give low values; in the data active = activity change below about -50%; inconclusive = mostly about -30% to -49%
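THP-1 cells pretreated 1 hr with compounds (up to 57.5 uM final), then stimulated with LPS (250 ng/mL final) plus ATP (1.25 mM final); secreted IL-1B measured by AlphaLISA after 16 hr, decreased signal indicating inhibition.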
HT1080 IDH1KD tx: toxicity to HT-1080 IDH1 knockdown cells (counter line). HT-1080 IDH1 knockdown viability, ATP luminescence, 48 h. Potency, µM (top dose mostly 46.1 µM), inactives show at the highest dose activity, negative = toxicity, most hits filed as cytotoxic. 360,000 tested, 2% active;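 also: potency is read from the fitted curve at half-maximal effect; 0% = DMSO wells and -100% = cell-free medium wells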
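HT-1080-IDH1KD cells (IDH1 knocked down), 750/well in RPMI with 5% FBS, treated with compound 48 h at 37 degrees C. Viability by CellTiter-Glo luminescence, normalised to DMSO and no-cell wells; concentration-response curves classed.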
ALOX12 inh: inhibitors of human 12S-lipoxygenase ALOX12. purified 12hLO, xylenol orange hydroperoxide absorbance. 580,000 tested, 1.1% active. AID 1671190. Potency, µM (series often up to 108 µM), inactives show at the top dose activity change, negative = inhibition, most hits filed as inhibitors. P18054; also: potency is read from the fitted curve at half-maximal effect
Target sequence (P18054 whole entry, looked up): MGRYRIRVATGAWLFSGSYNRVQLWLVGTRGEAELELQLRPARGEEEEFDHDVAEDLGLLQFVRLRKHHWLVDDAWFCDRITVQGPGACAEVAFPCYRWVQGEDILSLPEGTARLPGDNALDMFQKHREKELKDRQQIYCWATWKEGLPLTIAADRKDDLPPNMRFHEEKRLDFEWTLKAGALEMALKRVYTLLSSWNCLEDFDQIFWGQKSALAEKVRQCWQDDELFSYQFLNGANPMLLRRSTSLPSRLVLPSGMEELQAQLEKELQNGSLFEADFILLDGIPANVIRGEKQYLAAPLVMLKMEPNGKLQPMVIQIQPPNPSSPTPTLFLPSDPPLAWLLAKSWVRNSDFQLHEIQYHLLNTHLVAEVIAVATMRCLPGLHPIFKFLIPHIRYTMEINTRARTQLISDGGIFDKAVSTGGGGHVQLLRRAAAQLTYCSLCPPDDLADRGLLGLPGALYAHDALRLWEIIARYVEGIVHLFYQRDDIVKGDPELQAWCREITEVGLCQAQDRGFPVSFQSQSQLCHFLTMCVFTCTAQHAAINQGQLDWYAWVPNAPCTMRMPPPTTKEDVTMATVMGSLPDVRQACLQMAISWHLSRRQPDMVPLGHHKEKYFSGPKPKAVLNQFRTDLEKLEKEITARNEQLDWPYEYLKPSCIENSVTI
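Purified human 12hLO (150 nM final) in 25 mM Hepes, 0.01% Triton X-100, pH 7.0 was preincubated 15 min at room temperature with compound. Then 40 uM arachidonic acid was added, 30 min. Hydroperoxide was read by Fe-XO absorbance ratio 573/405 nm.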
TDP1 cell CPT: growth inhibition of DT40 Tdp1-/-;hTDP1 cells with camptothecin (screen for TDP1 inhibitors); 420,000 tested, 12% active; chicken DT40 Tdp1-/-;hTDP1 cells + 20 nM CPT, ATP luminescence, 48 h; Potency, µM (titrated, usually from 46.2 µM), inactives show at the top dose activity change, negative = growth inhibition, hits mostly inhibitors; also: potency is read from the fitted curve at half-maximal effect; nearly all actives have a fitted effect of over 55% in size
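Chicken DT40 Tdp1-/- cells complemented with human TDP1, 400 cells/well, exposed to compounds plus 20 nM camptothecin for at least 48 h at 37 C; viability read as ATP content by CellTiter-Glo luminescence.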
Active calls of the source: *; ? = inconclusive; . = not tested or not shown; ! = repeats disagree; [ ] = another dose, or the depositor's remark. Shown is part of a subset that was picked to be rich in hits. Unless noted, calls follow the shape of the dose curve; as a rule, active = well fitted curve in the direction sought with a large enough effect; inconclusive = small, poorly fitted or top-dose-only effect, or another doubt; inactive = no such curve, though single readings can be large; an effect the other way counts as inactive or inconclusive. Unless noted, % is scaled to controls: 0 for no effect and ±100 for the full control effect.

SMILES	TDP1 cell noCPT	HT1080NT lethal	IL-1B inflam inh	HT1080 IDH1KD tx	ALOX12 inh	TDP1 cell CPT
Cn1ccc2c(-c3ccc(F)cc3F)cc3c(c21)C1CCC3C1 (stereo unspecified)	?	-2%	40	1%	-23%	-22%
NC(=O)CSc1nc2scc(-c3ccc(Cl)cc3)c2c(=O)n1Cc1ccccc1	8.2µM*	-25%	55	-10%	-8%	9.2µM*
Cc1ccc(NC(=O)CCc2c(C)nc3cc(-c4ccccc4)nn3c2C)cc1F	?	.	.	.	-29%	?
NS(=O)(=O)c1ccc(N2N=C(c3ccccc3)CC2c2cccc(Cl)c2)cc1 (stereo unspecified)	-22%	?	-70*	?	?	-28%
CCOc1cc(/C=C2\SC(=O)N(CC(=O)Nc3ccccc3F)C2=O)cc([N+](=O)[O-])c1O	21µM*	-6%	-20	0%	?	8.2µM*
CCN1CCN(c2cc(C)c3cc(NC(=O)c4ccc(Br)o4)ccc3n2)CC1	?	-28%	-2	?	-9%	?
CCC(CC)NCc1cccnc1Oc1ccccc1	.	.	.	.	43%	.
Nc1nc(CN2CCN(C(=O)c3ccc(Cl)c(Cl)c3)CC2)nc2ccccc12	.	.	.	.	38%	.
CCCCCCCCCCS(=O)(=O)N/N=C/c1ccc2c(c1)OCO2	.	.	.	.	-18%	.
Cc1noc(C)c1C(=O)OCC(=O)N1CCc2ccccc21	-5%	1%	-9	1%	20%	-15%
Cc1ccc(C(=O)NCCn2c(C)cc3ccccc32)cc1C	10µM*	.	.	.	?	12µM*
COc1ccc(-c2nnc(NC(=O)c3cccs3)s2)c(OC)c1	29µM*	8%	0	17%	3%	16µM*
CCOC(=O)C(=O)N(C)c1c(CC)nc2c(OCc3ccccc3OC)cccn12	?	24%	25	6%	?	-14%
C/C(=N\NS(=O)(=O)c1ccc(Br)cc1)c1ccncc1	?	9%	-78*	-2%	32µM*	12µM*
COCCCNc1nc(N)c([N+](=O)[O-])c(Nc2cc(OC)ccc2OC)n1	?	-7%	.	-8%	0%	0%
CC(=O)N1CCCc2cc(S(=O)(=O)N3CCCC(C(=O)Nc4ccc(F)cc4F)C3)ccc21 (stereo unspecified)	21µM*	.	.	.	-13%	?
COc1ccc(-c2noc(CSc3nnc(Cc4ccccc4)n3-c3ccccc3)n2)cc1OC	13µM*	.	.	.	-11%	23µM*
CC(=O)Nc1ccc(S(=O)(=O)/N=C2\C(=O)c3ccccc3C([O-])=C2n2cc[n+](-c3ccccn3)c2)cc1	8.2µM*	-5%	63	-16%	?	3.7µM*
Cc1ccc(Cn2c(C(=O)Nc3cccc(Cl)c3)cc3sccc32)cc1	?	.	.	.	?	18µM*
CCN1CCN(C(=O)c2ccc3c(c2)N(Cc2cccc(Cl)c2)C(=O)c2ccccc2S3=O)CC1 (stereo unspecified)	21µM*	.	.	.	?	?
Cc1cc(C)nc(NC(=S)Nc2ccc(Br)cc2Cl)c1	6.5µM*	6%	0	5%	-2%	6.5µM*
CCOCC(O)CNc1ccccc1 (stereo unspecified)	-11%	10%	3	17%	-20%	1%
O=C(Nc1ccccc1Cl)c1cc(C2CCCN(C(=O)C3CCCCC3)C2)on1 (stereo unspecified)	?	2%	-3	?	?	?
COc1ccc(-c2noc(Nc3ccccc3)n2)cc1	.	.	.	.	-5%	.
CCNc1nc(NC(C)C)nc(SCCOc2ccc(C)cc2)n1	23µM*	?	-22	?	?	16µM*
COc1cc(CNCCc2ccc(Cl)cc2)ccc1OCC(O)CN1CCOCC1 (stereo unspecified)	.	.	.	.	3%	.
COc1ccccc1OCC(=O)O	-7%	-3%	-11	-1%	-14%	-1%
CCn1c(SCC(=O)Nc2ccc3c(c2)OCO3)nc2c(-c3ccc(C)cc3)csc2c1=O	.	.	.	.	2%	.
